# The list is not random: actives were taken first. Their share in the collection is about 21%.
# Pf growth 96h – P. falciparum growth inhibition at 96 hours. P. falciparum luciferase reporter growth, 96 h. Potency, µM (top dose mostly 28.7 µM), inactives show at the highest dose activity change, negative = inhibition, most hits filed as inhibitors. 6.9% of 320,000 active; note: potency is the fitted concentration of half-maximal effect; % is set by controls: 0 for no effect and ±100 for the full control effect
#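 96 h incubation, 37 C, 5% CO2, of luciferase-reporter P. falciparum-infected RBCs (2% hematocrit, 0.05% parasitemia final) with test compounds; endpoint luminescence.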
# HCMV antiviral – blocks human cytomegalovirus replication. HFF cells, HCMV-luciferase reporter, 72 h; hits give low values. activity change, negative = inhibition, % at 57.5 µM. 4.5% of 410,000 active. AID 1259415; in the data active = activity change below about -60%; inconclusive = no clear call, values can overlap the other calls; inactive = above about -39%; note: % is set by controls: 0 for no effect and ±100 for the full control effect
#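 Human foreskin fibroblasts infected with luciferase-reporter HCMV at MOI 1 PFU/cell, compounds at two doses. Luciferase measured 72 h post infection; normalized to buffer-only basal and Salinomycin (10uM) controls.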
# HCV inh – HCV inhibition. 3.4% of 340,000 active. Huh7.5.1 HCVcc-Cre infection, luciferase reporter, 44 h. AID 651820. Potency, µM (series often up to 41.8 µM), for the others: at the top dose activity change, negative = inhibition, most hits filed as inhibitors; note: potency is the fitted concentration of half-maximal effect; % is set by controls: 0 for no effect and ±100 for the full control effect
#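 HCVcc-Cre virus at an moi near 0.5 was added right after compound to cells cultured 4 h from seeding (1,000 cells/well). Luciferase activity was determined 44 h later, 15 min after substrate addition at RT.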
# Shiga inhibitor – blocks Shiga toxin action in Vero cells; Vero cells, Shiga toxin protein synthesis inhibition reporter; inhibition, % at 38.7 µM; 9.2% of 290,000 active; in the data active = inhibition mostly above about 28%, no sharp cut-off; inactive = mostly below about 43%; note: 0% is about no effect
# Cycloheximide cs – counter-screen for Shiga toxin inhibitors: cycloheximide protein synthesis inhibition. 12% of 300,000 active. max response, %. AID 2314. cell reporter, cycloheximide protein synthesis inhibition counterscreen; in the data active = max response mostly above about 13%, no sharp cut-off; inactive = mostly below about 14%; note: read at 38.3 µM for the half of the compounds with a filed dose; 0% is about no effect
# Pf growth 48h – inhibits P. falciparum growth in the first generation, 48 h; P. falciparum luciferase growth in erythrocytes, 48 h; Potency, µM (series often up to 28.7 µM), inactives show top-dose activity change, negative = inhibition, most hits filed as inhibitors; 5.9% of 310,000 active; AID 504832; note: potency is the fitted concentration of half-maximal effect; % is set by controls: 0 for no effect and ±100 for the full control effect
#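 Growth was read as firefly luciferase luminescence after a 48 h, 37 C, 5% CO2 exposure of compounds to reporter-bearing P. falciparum cultures (0.1% parasitemia, 2% hematocrit final) in Albumax-supplemented RPMI 1640.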
# * = called active by the depositor; u = inconclusive; x = no result given; [ ] = another dose, or the depositor's remark. Unless noted, calls come from the whole dose curve; as a rule, active = well fitted inhibition curve with a large enough effect; inconclusive = small, poorly fitted or top-dose-only effect, or another doubt; inactive = no such curve, though single readings can be large or run the other way.
SMILES,Pf growth 96h,HCMV antiviral,HCV inh,Shiga inhibitor,Cycloheximide cs,Pf growth 48h
COc1ccccc1N1CCN(C(=O)c2cc(-c3ccccc3)on2)CC1,-1%,-13,5%,15,-1,5%
CC(C)c1ccc(NC(=O)CSc2nc(=O)n(Cc3cccnc3)c3c2CCC3)cc1,x,-107*,x,x,x,x
CN(Cc1c(F)cccc1Cl)C(=O)CNC(=O)c1cccs1,u,68,9%,94*,39*,57%
Fc1cccc2sc(Nc3nnc(-c4ccccc4)o3)nc12,112%,32,-29%,46*,27*,26%
COc1cccc(NC(=O)Cc2c(O)c3ccccc3[nH]c2=O)c1,u,-10,8%,4,-1,x
COc1ccc(N2Nc3n[nH]c(N)c3N2)cc1,171%,29,-14%,58*,43*,191%
O=C(Cc1cccs1)N1CCN(c2ccccn2)CC1,-15%,18,u,-2,2,4%
C/C(=N\NC(=O)CN1CCCCC1)c1ccccc1O,32%,-34,u,39*,23*,u
N#Cc1nc(-c2ccc(COc3ccc(Cl)cc3)o2)oc1N1CCCCC1,x,-27,x,x,x,x
OC(CNc1nc2ccccc2s1)c1ccccc1 (stereo not given),-29%,u,-17%,49,22,13µM*
COc1cccc(C(=O)Nc2nc3ccccc3[nH]2)c1,-71%,-14,-15%,29,27*,x
CC1CCC(C(C)C)C(OCC(O)CN2CCN(Cc3ccccc3)CC2)C1 (stereo not given),u,u,u,-9,-3,12µM*
COc1cc2c(cc1OC)C(COc1cc(C)cc(C)c1)N(C(=O)C(C)(C)C)CC2 (stereo not given),x,23,x,x,x,x
CCOc1ccc(NC(=O)C/C(C)=N/NC(=O)c2cnccn2)cc1,-7%,-34,-2%,32*,22*,1%
CCc1c(C2(O)CCCCC2)[nH]c2cnccc12,u,-29,-10%,x,x,u
O=C(CSCc1c(F)cccc1Cl)Nc1cccnc1,u,-3,14%,1,0,-6%
Cn1cccc1C(=O)OCc1cc(Cl)cc2c1OCOC2,211%,64,-15%,145*,62*,75%
COc1cccc(C2/C(=C(\O)c3ccc(OC)c(OC)c3)C(=O)C(=O)N2c2cc(C)on2)c1 (stereo not given),5.2µM*,16,13%,26,8,18%
COc1ccc(NC(=O)CCS(=O)(=O)c2cc3c4c(c2)CCN4C(=O)CC3)cc1OC,x,5,x,x,x,x
NC(=O)C1CCN(c2nc(-c3cccc4ccccc34)cs2)CC1,-5%,x,x,x,x,u
COc1cc(/C=N/N2CCOCC2)ccc1OCc1ccccc1,-2%,-105*,-19%,36,16*,0%
CCC(COC(=O)c1cc(OC)c(OC)c(OC)c1)(c1ccccc1)N(C)C (stereo not given),u,84,u,-7,2,15µM*
COc1ccc([C@H]2CC(=O)C=C(c3cc(C)ccc3OC)C2)cc1,u,-1,7.9µM*,x,x,0%
CCCCn1c(SCC(=O)Nc2oc(C)c3c(C)n[nH]c(=O)c23)nc2cc(S(N)(=O)=O)ccc21,5%,-7,u,x,x,4%
N#C/C(C(=O)N1CCCCC1)=C1/N=C(N)c2ccccc21,34%,32,-15%,37,16*,26%
SMILES,Pf growth 96h,HCMV antiviral,HCV inh,Shiga inhibitor,Cycloheximide cs,Pf growth 48h
COc1cc(-c2nc3oc4ccccc4c(=O)c3c(=O)n2Cc2ccco2)cc(OC)c1OC,u,-11,-16%,40*,22*,u
CC(Sc1nnc2ccccn12)C(=O)Nc1ccc2c(c1)OCCO2 (stereo not given),33%,3,27%,85*,21*,36%
C/C(=N\Nc1nccnc1Cl)c1ccc(Br)cc1,-10%,-17,1%,78*,30*,16%
COc1ccc(-c2nn(-c3ccccc3)cc2/C=N/Nc2cccc(C(=O)O)c2)cc1,-9%,-61*,-33%,108*,56*,17%
COc1ccc(C2(CNC(=O)c3ccc(OC)c([N+](=O)[O-])c3)CCOCC2)cc1OC,2.3µM*,10,2%,-16,-3,-8%
COc1ccc(-c2coc3c(C(=O)NCCN4CCOCC4)cccc23)c(C)c1,x,-32,x,x,x,x
O=C(O)/C(=C/c1ccc(Cl)c([N+](=O)[O-])c1)c1ccc(S(=O)(=O)N2CCCCC2)s1,x,u,9%,x,x,x
Nc1ccn([C@@H]2O[C@H](C(=O)Nc3cc(C(F)(F)F)cc(C(F)(F)F)c3)[C@@H](O)[C@H]2O)c(=O)n1,x,14,x,x,x,x
Cc1cc(C)n(CC(=O)NNC(=O)c2cccc(C(F)(F)F)c2)n1,8%,u,7%,-5,-1,u
CC(C)NC(=O)N(C)C[C@H]1Oc2c(NC(=O)Nc3ccccc3)cccc2C(=O)N([C@H](C)CO)C[C@@H]1C,x,0,8%,x,x,x
CCOc1ccc(S(=O)(=O)N2CCN(C(=O)c3cc4ccccc4o3)CC2)cc1,x,-25,u,x,x,x
Cn1c(N2CCOCC2)c(/C=N/OC(=O)c2ccc(F)cc2)c2ccccc21,1µM*,-95*,3.5µM*,-15,-4,1.3µM*
Cc1ccccc1C(=O)OC1CCCN(C)C1 (stereo not given),-15%,34,7%,-13,-3,20%
COc1ccc(N2CCN(S(=O)(=O)c3ccc(-n4cnnn4)c(C)c3)CC2)cc1,23%,-20,11%,-10,-2,8%
CCOc1ccc(CNC(=O)C2CCN(S(=O)(=O)N3CCCCC3)CC2)cc1,x,-37,x,x,x,x
OC(CNCc1ccccc1)c1ccccc1 (stereo not given),u,2,-19%,1,1,9.3µM*
CSc1nc(-c2ccco2)nn1S(=O)(=O)c1ccc(C)cc1,u,22,12%,29,-2,-5%
CC1CCN(C(=O)CCCl)c2ccccc21 (stereo not given),x,-34,4%,x,x,x
Cc1ccc(-c2cc(C(=O)Nc3nccs3)c3ccccc3n2)o1,9.3µM*,83,u,-5,-2,u
Cc1cccc(NC(c2ccc(C)s2)c2ccc3ccc(C)nc3c2O)n1 (stereo not given),13%,-95*,u,-12,-4,u
C=CCNC(=O)CCc1nnc(C2(c3ccc(Cl)cc3)CCC2)o1,-27%,117,19%,85*,55*,u
COc1ccc(S(=O)(=O)Nc2cc3c4c(c2)CC(=O)N4CCC3)cc1C,u,-27,u,x,x,u
CSc1ncc(Cl)c(C(=O)N(Cc2ccc(N(C)C)cc2)Cc2ccco2)n1,x,-17,x,x,x,x
Cc1nc2cc(C(=O)O)ccc2s1,13%,103,-6%,133*,44*,132%
c1csc(-n2nc3ccccc3n2)c1,8%[5.75 µM],-66*,-28%,25,11,51%
c1ccc2c(c1)oc1c(N3CCN(Cc4ccc5c(c4)OCO5)CC3)ncnc12,x,12,u,98*,36*,u

# Source: PubChem BioAssay
